Test results taken from ChEMBL document CHEMBL4513216, “Probing the Open Global Health Chemical Diversity Library for Multistage-Active Starting Points for Next-Generation Antimalarials” (ACS Infect Dis, 2020).
The whole screen tested about 69,000 compounds, of which about 8,600 (12%) showed an effect of 50% or more. The sample as a whole holds a higher share of strong results than the screen did.

Each molecule was assayed on Plasmodium berghei (assay: Screen against P. berghei liver stage (PbLuc), transformed with Luciferase, at 10uM). Details: tested at 10 uM.
Assay type: functional, HepG2

SMILES	INHIBITION [%]
Cn1cccc1CN(C(=O)CC(CC(=O)O)c1cccs1)C1CC1 (stereo unspecified)	-42.1
Cc1csc(CNC(=O)NC(C)c2ccc3c(c2)OCCO3)n1 (stereo unspecified)	44.9
Cc1nnc(N2CCOC(C)(C(=O)NC3CCCC3)C2)c2ccccc12 (stereo unspecified)	4.41
CC(=O)N1CCCC(C(=O)N2CCN(c3cnn(C)c(=O)c3)CC2)C1 (stereo unspecified)	16.6
COCCNC(=O)Cn1c(-c2cccc(F)c2)nc(C)c(CCO)c1=O	7.22
CC(=O)N1CCN(CCCSCc2ccccc2)CC1	-23.5
c1ccc(OC[C@@H]2CCC[C@@]23CNCCO3)nc1	31.3
CCn1c(Cn2cncn2)nnc1C1CCN(C2CCOCC2)CC1	15.7
CCCC(=O)NCCCn1ncc2c(C)cccc21	2.69
CCN(CC)S(=O)(=O)N1CCC(c2c(C(N)=O)sc3ccccc23)C1 (stereo unspecified)	27.6
CC[C@@H]1N(Cc2ccncc2)CCC[C@]12CCC(=O)N2C	18.6
CC(=O)N1CCC2(CCN(Cc3ccc(Cl)c(C(F)(F)F)c3)CC2)C1	73
CC(=O)N1CCc2c(nc(N(C)C)nc2N(C)CCCC2CCCO2)C1 (stereo unspecified)	21.7
Cc1csc(C2(NCc3csc(C4CC4)n3)CCCC2)n1	24.2
CCOc1ncccc1NC(=O)NCC(O)c1ccc(OC)cc1 (stereo unspecified)	44.1
CN1CC(c2ccccc2)CC2(CCN(Cc3ncc[nH]3)CC2)C1 (stereo unspecified)	49.9
CCCN1CCc2[nH]nc(C(=O)N3CCNC(=O)C3)c2C1	-9.42
CC(=O)Nc1ncc(S(=O)(=O)Nc2ccc(F)cc2)s1	-6.32
c1ccc(CCN2CCN(c3ccc4nncn4n3)CC2)nc1	20.1
Cc1ccc(N2CCO[C@@H]3CN(Cc4cccc(C)n4)CC[C@@H]3C2)nn1	52.3
O=C(Cc1ccc2c(c1)CCCC2)NCCNc1cnccn1	31.9
O=C(c1ccco1)N1C[C@@H]2CN(c3ccccn3)C[C@@H]2C1	5.04

SMILES	INHIBITION [%]
COc1ccc(OC2CCN(C(=O)c3ccc(C(C)=O)s3)CC2)cc1	71.5
CCCc1nnc(NC(=O)N2CCCC2c2ccncc2)s1 (stereo unspecified)	59.2
Cc1nnc2n1CCN(Cc1csc(CC(=O)N(C)C)n1)C2	16.7
O=S(=O)(NCCc1cn2ccccc2n1)N1CCOCC1	1.74
Cc1cc(C(=O)NCCN2CCCC(C)C2)nn1C(C)(C)C (stereo unspecified)	-5.26
O=C(c1cn(CC(=O)N2CCCC2)c2ccccc12)C1CC1	71.7
COCC(c1cccc(C(F)(F)F)c1)N(C)C(=O)c1ccoc1 (stereo unspecified)	40.49
COc1ccc(-n2ccc(C(=O)NCCN3CCCCC3C)n2)cc1 (stereo unspecified)	44.8
CN1CCCC1c1nccnc1-c1ccc(C(=O)O)cc1 (stereo unspecified)	-14.2
CCn1cc(C(=O)n2nc(C)cc2C)c(S(=O)(=O)N2CCCCC2)n1	29.7
COc1cc(N2C[C@@H]3COC[C@]3(COCc3ccncc3)C2)ncn1	34.6
Cn1ncc(-c2cc(-c3cccc(O)c3)nc(N)c2C#N)c1C1CC1	80
COc1c(C2CCCN2C(=O)c2c(C)noc2C(C)C)c(C)nn1C (stereo unspecified)	35.9
c1ccc(CCN2CCCC2c2ccnc(Nc3ncccn3)n2)cc1 (stereo unspecified)	11.8
CN1C(=O)CC(c2cnn(C)c2)C12CCN(C(=O)c1ccnnc1)CC2 (stereo unspecified)	57.9
Cn1cc(CN2C[C@@H]3CCCO[C@@H]3[C@H](NC(=O)CC3CC3)C2)cn1	11.4
CNC(=O)c1ccc(-c2ccc(CNS(=O)(=O)N(C)C)cc2)nc1C	8.12
CN(C)c1nccnc1C1CCN(C2CCCCC2O)CC1 (stereo unspecified)	17.4
Cn1cc(CN2CCC[C@]3(C[C@@H](Oc4ccccn4)CO3)C2)cn1	15.6
Cc1c(CNCc2nn(-c3ccccc3)c3c2CCC3)cc(C#N)n1C	63.6
Cc1nccc(-c2cccc(NCC(=O)N3CCCC(C)C3)c2)n1 (stereo unspecified)	53.9
CC1CS(=O)(=O)CCN1CCCc1ccc(C(F)(F)F)cc1 (stereo unspecified)	10.1

SMILES	INHIBITION [%]
CCC[C@@H]1CN(c2ncnc3sccc23)C[C@H]1C(=O)O	-7.98
CCN1CC(C(=O)NCCc2csc(-c3ccncc3)n2)CC1=O (stereo unspecified)	-2.92
COC(=O)CC1CCCCN1CC(=O)NCCc1ccc(F)cc1 (stereo unspecified)	38.5
COCCn1cnc2ccc(NC(=O)C(C)C)cc2c1=O	39.2
CCn1cnnc1CNC(=O)N1CCC(O)CC1	17.4
CCCC(=O)N1C[C@@H]2CCN(c3cnccn3)C[C@@H]2C1	-30.7
CC(C)Oc1ccc2c(NC(=O)CN(C)C)nn(CC(F)(F)F)c2c1	42.3
Cc1nc(N)cc(C2CN(C(=O)c3cscn3)CCO2)n1 (stereo unspecified)	35
O=C(NCCn1nc(C2CCNC2)c2cccnc21)C1CC1 (stereo unspecified)	13.5
CN(C)C(=O)CN1C[C@H]2CC[C@@H](C1)N(Cc1ccccc1OCCO)C2	59.7
CN(C(=O)CCN1CCCC1=O)c1cc(C#N)c2ccccc2n1	31.2
OCCN1CCCC(c2nccnc2Oc2ccccc2)C1 (stereo unspecified)	-3.31
CCOc1ncccc1CNC(=O)N1CCCC1c1ccsc1 (stereo unspecified)	40.9
CCN(CCC(=O)OC)S(=O)(=O)c1cnc2c(c1)c(C)nn2C	35.1
Cc1ccc(CN2CCN(Cc3ccncc3)CC2=O)cc1	50.3
Cc1noc(C)c1C(=O)N(C)C(C)c1ccncc1 (stereo unspecified)	17.5
CC(C(=O)Nc1cccc(Cl)c1)N1CCN(Cc2ncc[nH]2)CC1 (stereo unspecified)	4.52
Cc1nn(C)c(Cl)c1C1CCCN1Cc1nc(C2CC2)no1 (stereo unspecified)	37.4
Cc1ccc(CNC(=O)c2cc(Cn3ccnc3C(C)C)[nH]n2)o1	63
NC(=O)C1=NC2=NS(=O)(=O)c3ccccc3N2N1Cc1ccc(Cl)cc1	59.7
NC(=O)C1CCN(c2nccc(-c3c[nH]nc3C3CCCCC3)n2)CC1	57.5
Cc1cnc(C(=O)NCc2ccc3c(c2)CCCN3C)cn1	19.6

SMILES	INHIBITION [%]
CN(Cc1ccccn1)C1CCCN(Cc2noc(C3CC3)n2)C1 (stereo unspecified)	16.9
Cc1nc(C)c(CC(=O)N2CCC(c3ccn4nccc4n3)CC2)s1	4.13
COc1cc(C(=O)NS(=O)(=O)c2cccc(C#N)c2)ccc1C	14.4
Cc1cc(CN(Cc2ccccc2)CC(O)c2cccs2)on1 (stereo unspecified)	30.3
Cc1cnn(CC2CCCN2C(=O)c2cccnc2-n2cncn2)c1 (stereo unspecified)	31.9
CC1(c2ccc(Br)cc2)CC(=O)N(CCC#N)C1=O (stereo unspecified)	-12.2
O=C(CCc1cccc(Cl)c1)NS(=O)(=O)Cc1ccon1	35.1
O=C(c1ccccc1)C1CCN(c2cncc(-n3cccn3)n2)CC1	74.8
CC(C)COCC1CN(Cc2cnn(C)c2)Cc2ncn(C)c21 (stereo unspecified)	28.3
Cc1nn(CCN2CCSCC2)cc1CNCC1CC1	-22
CC(=O)N1CCCC2(C1)CN(c1nncs1)CCO2 (stereo unspecified)	34
COc1cccc(CC(=O)N2CCc3nc(C(N)=O)sc3CC2)c1	-16.9
Cc1ccc(C(CNCc2cccc3c2OCO3)N2CCOCC2)o1 (stereo unspecified)	29.4
CN(Cc1nnc2n1CCC2)C(=O)Cc1ccc2c(c1)CCC2	19.2
N#CC1(C(=O)N2CCCN(c3nccs3)CC2)CCCCC1	11.45
CCCc1nnc(NC(=O)Cc2c(C)nc(C)[nH]c2=O)s1	16.585
COc1ccccc1OC1(C(=O)O)CCN(c2nccnc2OC)CC1	3.03
CC(=O)N1CCc2ccc(S(=O)(=O)N3CCCCC3C)cc21 (stereo unspecified)	-0.178
Cc1ccc(N2CCCC(NCc3ccc(-n4ccnc4)cc3)C2)nn1 (stereo unspecified)	11.5
Cc1cnc(C(NC(=O)NCC2(CO)CC2)C2CC2)s1 (stereo unspecified)	22.8
COC(=O)c1ccc(N2CCN(C(=O)c3cccnc3)C(C)C2)cc1 (stereo unspecified)	81.1
CCN(CC1CCOC1)C(=O)NCc1nnc2n1CCCCC2 (stereo unspecified)	34.4

SMILES	INHIBITION [%]
O=C(CCN1CCCC(CO)(CC2CC2)C1)NC1CCCCC1 (stereo unspecified)	34.5
COc1ccc(CNC2CCCN(Cc3noc(C)n3)C2)cc1F (stereo unspecified)	40.3
CCc1cc(NCc2ccccc2CN2CCCC2)n2ncnc2n1	11.1
Cc1nc2c(NC(CC(C)(C)C)c3cccnc3)ncnc2o1 (stereo unspecified)	34.4
COc1ccc(C(=O)NCC(c2cccn2C)N2CCCC2)cc1OC (stereo unspecified)	52.4
N#Cc1ccc(CNc2ncc(C#N)cc2Cl)cc1	20.1
Cn1cccc(NC(=O)NCc2cccc(CO)c2)c1=O	42.4
O=C(NCc1cccnc1)N1CCc2ncnc(NC3CC3)c2CC1	4.98
CCC(CNC(=O)CCn1cncn1)N1CCc2ccccc2C1 (stereo unspecified)	-19.5
CCN(CC)C(=O)c1ccc(CNc2ncc(C#N)cc2Cl)cc1	-22.8
CC(=O)N1CCCN(CCCSCc2ccccc2)CC1	15.7
O=C(NCc1nnc2ccccn12)N1CCc2sccc2C1	-27.6
Cc1nnc2n1CCN(CC(=O)N1CCc3ccccc3C1)C2	50.7
CCc1nnc2n1CCN(CC(=O)Nc1cc(C)nn1C)C2	45.6
CCc1csc(C2CCCN(C(=O)c3ccnc(N(C)C)c3)C2)n1 (stereo unspecified)	27.6
Cc1cc(CNC(=O)CCCN2CCCCC2)n(C)n1	73.6
Cc1ccccc1OCCC(=O)N(C)Cc1c(C)noc1C	25.5
Cn1cnnc1C1CCN(c2cncc(-n3cccn3)n2)CC1	-8.19
